Source: PubChem BioAssay (NCI)
Compounds without any hit were thinned out: in the full panel of roughly 79,000, 15% have a hit. The source made the active and inactive calls. Rule as the data show it: active = growth inhibition above about 70%; inactive = the rest.

Tests used:
[1] = NCI Yeast Anticancer Drug Screen. Data for the rad50 strain (AID 155);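 also: 0% = growth of vehicle-only cultures of the same strain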; conditions: S. cerevisiae rad50 strain growth inhibition, hits give high values
In short: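 Cells are treated with compound, grown, and their growth is then scored against vehicle-only cultures of the same repair-deficient yeast strain.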

[2] = NCI Yeast Anticancer Drug Screen. Data for the mec2-1 strain (AID 157); conditions: S. cerevisiae mec2-1 strain, hits give high values
In short: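 Readout is yeast growth inhibition, normalised to vehicle-treated controls, in the mec2-1 strain exposed to compound.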

[3] = NCI Yeast Anticancer Drug Screen. Data for the sgs1 mgt1 strain (AID 161);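 also: 0% = growth of cultures given vehicle only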; conditions: S. cerevisiae sgs1 mgt1 strain, hits give high values
In short: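 Yeast cells carrying a defined DNA-repair defect were exposed to test compounds. Growth inhibition was measured relative to vehicle-treated controls.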

[4] = NCI Yeast Anticancer Drug Screen. Data for the cln2 rad14 strain (AID 165);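 also: 0% = growth equal to vehicle treated cultures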; conditions: S. cerevisiae cln2 rad14 strain, hits give high values
In short: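 Relative to vehicle controls, growth inhibition of compound-treated cln2 rad14 yeast was recorded.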

[5] = NCI Yeast Anticancer Drug Screen. Data for the bub3 strain (AID 167); conditions: S. cerevisiae bub3 mutant strain, hits give high values
In short: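 Part of a panel of yeast mutants defective in DNA damage repair or cell cycle regulation. Each strain is grown with compound, and inhibition is calculated relative to solvent-treated cultures.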

[6] = NCI Yeast Anticancer Drug Screen. Data for the mlh1 rad18 strain (AID 175); conditions: S. cerevisiae mlh1 rad18 strain growth inhibition, hits give high values
In short: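 Test agents were incubated with a yeast strain of defined genotype (DNA damage repair defect). Inhibition of growth was derived by comparison with vehicle-exposed cultures.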

[7] = at 5.0 µM (retest, dose inferred, filed as 0.5)
[8] = at 50.0 µM (retest, dose inferred, filed as 5.0)

Measured: growth inhibition

O=C1CSC2(CCN(CCCN3c4ccccc4Sc4ccc(Cl)cc43)CC2)N1
inactive: [1]; [7] 8% | [2]; [7] -4% | [2]; [8] 45% | [3]; [7] 3% | [3]; [8] 53% | [4]; [7] -11% | [5]; [7] -2% | [6]; [7] -17%
active: [1]; [8] 100% | [1]; at 50.0 µM 98.9% | [2]; at 50.0 µM 99.1% | [3]; at 50.0 µM 99.3% | [4]; [8] 100% | [4]; at 50.0 µM 99% | [5]; [8] 99% | [5]; at 50.0 µM 97.5% | [6]; [8] 99% | [6]; at 50.0 µM 91.2%

O=[N+]([O-])c1ccc(S(=O)/N=C/c2ccccc2)c([N+](=O)[O-])c1 (stereo unspecified)
inactive: [1]; [7] -2% | [1]; at 50.0 µM 48.2% | [2]; [7] -4% | [2]; at 50.0 µM 45.5% | [3]; [7] 2% | [3]; at 50.0 µM 67.6% | [4]; [7] 1% | [4]; at 50.0 µM 9% | [5]; [7] -4% | [5]; at 50.0 µM 25.9% | [6]; [7] -4%
active: [1]; [8] 96% | [2]; [8] 98% | [3]; [8] 94% | [4]; [8] 82% | [5]; [8] 97% | [6]; [8] 97% | [6]; at 50.0 µM 74.3%

O=C1C(=O)C(Cc2ccccc2)(c2ccccc2)C(=O)N1c1ccccc1 (stereo unspecified)
active: [3]; [8] 70%
inactive: [1]; [7] 0% | [1]; [8] 42% | [1]; at 50.0 µM 68.2% | [2]; [7] -3% | [2]; [8] 59% | [2]; at 50.0 µM 6.25% | [3]; [7] -2% | [3]; at 50.0 µM 54.6% | [4]; [7] 3% | [4]; [8] 22% | [4]; at 50.0 µM -9.8% | [5]; [7] -1% | [5]; [8] 52% | [5]; at 50.0 µM 10.3% | [6]; [7] 1% | [6]; [8] 62% | [6]; at 50.0 µM 40.4%

COc1ccc(CN2CCCN(Cc3ccc(OC)cc3OC)C2c2cccc([N+](=O)[O-])c2O)c(OC)c1
inactive: [1]; [7] 16% | [1]; [8] 61% | [2]; [7] 11% | [2]; [8] 29% | [2]; at 50.0 µM 29.8% | [3]; [7] 8% | [3]; [8] 20% | [4]; [7] 5% | [4]; [8] 27% | [4]; at 50.0 µM 54.1% | [5]; [7] -5% | [5]; [8] 31% | [5]; at 50.0 µM 7.65% | [6]; [7] 16% | [6]; at 50.0 µM 51.4%
active: [1]; at 50.0 µM 70.8% | [3]; at 50.0 µM 77.5% | [6]; [8] 70%

CC(=O)Oc1cccc2c(C(=O)CCl)ccnc12
active: [1]; [7] 87% | [1]; [8] 99% | [1]; at 50.0 µM 99.1% | [2]; [7] 86% | [2]; [8] 99% | [2]; at 50.0 µM 95% | [3]; [7] 96% | [3]; [8] 99% | [3]; at 50.0 µM 99.2% | [4]; [8] 99% | [4]; at 50.0 µM 92% | [5]; [7] 90% | [5]; at 50.0 µM 95.3% | [6]; [7] 73% | [6]; [8] 99% | [6]; at 50.0 µM 98.8%
inactive: [4]; [7] 15% | [5]; [8] 18%

NC(=O)N/N=C/c1ccc(Cl)s1
inactive: [1]; [7] 4% | [1]; [8] 42% | [2]; [7] 4% | [2]; [8] 21% | [2]; at 50.0 µM 59% | [3]; [7] 2% | [3]; [8] 31% | [4]; [7] -1% | [4]; [8] 10% | [4]; at 50.0 µM 52.5% | [5]; [7] 3% | [5]; [8] 35% | [6]; [7] 1% | [6]; [8] 31%
active: [1]; at 50.0 µM 94.4% | [3]; at 50.0 µM 88.8% | [5]; at 50.0 µM 82.5% | [6]; at 50.0 µM 89.2%

O=C(CBr)Oc1ccc(-c2cccc(Br)c2)cc1
active: [1]; [8] 99% | [1]; at 50.0 µM 99.7% | [2]; [8] 99% | [2]; at 50.0 µM 99.5% | [3]; [8] 100% | [3]; at 50.0 µM 99.6% | [4]; [8] 99% | [4]; at 50.0 µM 98.6% | [5]; [8] 99% | [5]; at 50.0 µM 99.6% | [6]; [8] 99% | [6]; at 50.0 µM 99.2%
inactive: [1]; [7] 1% | [2]; [7] 6% | [3]; [7] 15% | [4]; [7] -14% | [5]; [7] -6% | [6]; [7] 4%
